Most compounds without a hit are left out; they make up all but 19% or so of the library.
HepG2 tox: kills HepG2 cells in TGF-b inhibitor counter-screen | HepG2 CAGA-GFP viability, ATP luminescence, 18 h | Potency, µM (series often up to 46.1 µM), usual class: cytotoxic | actives 0.76% (n = 410,000) | AID 588856
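HepG2 CAGA-GFP cells (1000/well, DMEM with 1% FBS) received compound, then TGF-beta at 500 pg/mL final, and were incubated 18 hours at 37 degrees C. Viability was read by CellTiter-Glo luminescence. Media-only wells were set as complete cell-killing and DMSO as no toxicity.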
TGFb SMAD3 inh: blocks TGF-b signaling | HepG2 CAGA-GFP TGF-b/SMAD3 reporter, GFP fluorescence, 18 h; TGF-beta stimulated, 500 pg/mL final | Potency, µM (series often up to 46.1 µM), hits mostly inhibitors | actives 1.2% (n = 410,000); note: nearly all actives have a fitted effect of over 65% in size
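TGF-beta reporter screen: HEPG2 CAGA-GFP, 1% FBS, 500 pg/mL TGF-beta final, 18 h; per-cell GFP summed per well; curves fitted and categorized by class.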
DT40 TDP1 CPT: DT40-hTDP1 cell growth loss with CPT. Potency, µM (highest dose often 46.2 µM), actives largely listed as inhibitors. actives 12% (n = 420,000). chicken DT40 Tdp1-/-;hTDP1 cells + 20 nM CPT, ATP luminescence, 48 h; note: nearly all actives have a fitted effect of over 55% in size
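Chicken DT40 Tdp1-/- cells complemented with human TDP1, 400 cells/well, exposed to compounds plus 20 nM camptothecin for at least 48 h at 37 C; viability read as ATP content by CellTiter-Glo luminescence.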
TDP1 cell noCPT: qHTS for Inhibitors of human tyrosyl-DNA phosphodiesterase 1 (TDP1): qHTS in cells in absence of CPT; Potency, µM (highest dose often 46.2 µM), hits mostly inhibitors; actives 15% (n = 420,000); DT40 Tdp1-/- hTDP1 cells, no CPT, ATP luminescence, 48 h; AID 686978, 2013; note: nearly all actives have a fitted effect of over 55% in size
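DT40 Tdp1-/-;hTDP1 cells, no CPT (DMSO vehicle only), 400 cells/well; compounds pin-transferred; ≥48 hr, 37 °C; CellTiter-Glo 30 min RT dark, luminescence read.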
TDP1 inh: blocks human tyrosyl-DNA phosphodiesterase 1. AID 485290. recombinant TDP1, AlphaScreen DNA substrate cleavage. Q9NUW8. Potency, µM (series often up to 130 µM), usual class: inhibitors. actives 0.28% (n = 350,000); note: nearly all actives have a fitted effect of over 40% in size
Target sequence (Q9NUW8 whole entry, looked up): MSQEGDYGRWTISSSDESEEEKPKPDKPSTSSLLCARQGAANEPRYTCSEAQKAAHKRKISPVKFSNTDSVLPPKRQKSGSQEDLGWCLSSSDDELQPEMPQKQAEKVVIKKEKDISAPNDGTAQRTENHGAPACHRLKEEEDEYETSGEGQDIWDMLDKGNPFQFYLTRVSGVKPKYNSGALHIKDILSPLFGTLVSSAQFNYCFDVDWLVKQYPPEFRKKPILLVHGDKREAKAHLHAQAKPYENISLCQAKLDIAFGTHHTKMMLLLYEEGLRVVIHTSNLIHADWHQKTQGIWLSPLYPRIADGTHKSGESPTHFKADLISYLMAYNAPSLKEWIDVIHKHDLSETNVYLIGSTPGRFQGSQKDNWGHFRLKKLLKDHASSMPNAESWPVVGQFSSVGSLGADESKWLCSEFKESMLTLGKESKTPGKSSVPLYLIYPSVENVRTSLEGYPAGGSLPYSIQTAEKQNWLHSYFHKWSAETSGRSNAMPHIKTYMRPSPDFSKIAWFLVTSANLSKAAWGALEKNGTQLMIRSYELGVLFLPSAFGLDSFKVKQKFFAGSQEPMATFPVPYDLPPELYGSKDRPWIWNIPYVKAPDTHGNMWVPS
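Here, a 5' biotin and 3' phosphotyrosine-FITC DNA oligonucleotide reports Tdp1 activity: intact substrate bridges AlphaScreen beads, while cleavage leaves a 3' phosphate and drops signal. All incubations at room temperature.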
IL1B secr inh: inflammasome signaling inhibition, IL-1 beta readout; THP-1 LPS/ATP IL-1B secretion, AlphaLISA, 16 h; hits give low values; activity change, % at 57.5 µM; actives 4.7% (n = 360,000); AID 743279; in the data active = activity change below about -50%; inconclusive = mostly about -30% to -49%
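THP-1 cells pretreated 1 hr with compounds (up to 57.5 uM final), then stimulated with LPS (250 ng/mL final) plus ATP (1.25 mM final); secreted IL-1B measured by AlphaLISA after 16 hr, decreased signal indicating inhibition.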
Each line names hits and unclear results; the compound was inactive in the other large screens. Unless noted, calls come from the whole dose curve; as a rule, active = well fitted curve in the direction sought with a large enough effect; inconclusive = small, poorly fitted or top-dose-only effect, or another doubt; inactive = no such curve, though single readings can be large; an effect the other way counts as inactive or inconclusive.

Cn1c(-[n+]2c(-c3ccccc3)cc(-c3ccccc3)cc2-c2ccccc2)nc2c([N+](=O)[O-])cccc21	TGFb SMAD3 inh inconclusive, DT40 TDP1 CPT 9.2µM, TDP1 cell noCPT 18µM, IL1B secr inh -62
CCOCCCNC(=O)/C(C#N)=C/c1ccc([N+](=O)[O-])o1	DT40 TDP1 CPT 1.3µM, TDP1 cell noCPT 1.84µM, IL1B secr inh -110.8
COc1ccc(-c2cc(C(F)(F)F)nc(SCC(=O)NCc3ccc(OC)c(OC)c3)n2)cc1	DT40 TDP1 CPT 23µM, TDP1 cell noCPT inconclusive (no result: IL1B secr inh)
COc1ccc(C2CC(=O)C3=C(C2)Nc2ccccc2NC3c2coc3ccccc3c2=O)cc1OC (stereo not drawn)	DT40 TDP1 CPT 16µM, TDP1 cell noCPT 26µM, IL1B secr inh inconclusive
O=C(NCc1nnc(SCc2ccc(C(F)(F)F)cc2)n1-c1ccccc1)C12CC3CC(CC(C3)C1)C2	TGFb SMAD3 inh inconclusive, DT40 TDP1 CPT inconclusive, TDP1 cell noCPT 13µM
CCOC(=O)CN1C(=O)C(CC)Oc2ccc(Cl)cc21 (stereo not drawn)	none
CCC1C(=O)NCCN1Cc1ccc2c(c1)CN(Cc1cccc(OC)c1)CCO2 (stereo not drawn)	none (no result: HepG2 tox, TGFb SMAD3 inh, TDP1 inh, IL1B secr inh)
C[C@H](c1ccccc1)N1C[C@@H](COCc2ccccc2)Oc2cc(N3CCC[C@@H]3CO)ccc2S1(=O)=O	DT40 TDP1 CPT inconclusive, TDP1 cell noCPT 20.6µM (no result: HepG2 tox, TGFb SMAD3 inh, TDP1 inh)
CC(C)C[C@H]1CNC(=O)C(=O)N1CC1CCN(CCc2ccc(-c3ccccc3)cc2)CC1	IL1B secr inh -67 (no result: TDP1 inh)
COc1cccc(-c2ccc3c(N)c(C(=O)Nc4ccc(Cl)cc4F)sc3n2)c1	TDP1 cell noCPT inconclusive (no result: TDP1 inh, IL1B secr inh)
Cc1cccc(C)c1NC(=O)C(c1ccccc1)N1CCC(Cc2ccccc2)CC1 (stereo not drawn)	DT40 TDP1 CPT 9.2µM, TDP1 cell noCPT 9.2µM (no result: TDP1 inh)
COC(=O)[C@@H]1CC[C@H](C)[C@@H](c2ccc(C)cc2)N1C(=O)c1ccc(/C=N\OC[C@@H](C)[C@H](OCc2ccccc2)C(C)C)cc1	none (no result: HepG2 tox, TGFb SMAD3 inh, DT40 TDP1 CPT, TDP1 cell noCPT, IL1B secr inh)
CCC(C)(C)n1nnnc1C(c1cc2cc(C)ccc2[nH]c1=O)N1CCCC1 (stereo not drawn)	none
O=C(CN1CCC(Cc2ccccc2)CC1)NC(=O)NC1CCCCC1	DT40 TDP1 CPT inconclusive, TDP1 cell noCPT inconclusive
O=[N+]([O-])c1ccc(O)c(Nc2ncnc3ccc(Br)cc23)c1	TDP1 cell noCPT 12µM (no result: TDP1 inh)
COc1cccc(CNC(=O)C(Cc2ccccc2)NS(=O)(=O)c2ccc3c(c2)CCN3C(C)=O)c1 (stereo not drawn)	none (no result: IL1B secr inh)
COc1ccc(CN2COc3ccc4c(-c5ccccc5)cc(=O)oc4c3C2)cc1	DT40 TDP1 CPT inconclusive, TDP1 cell noCPT 16µM (no result: IL1B secr inh)
CC1(C)CC(NC(=O)C2CCC(=O)N(C3CC3)C2)CC(C)(C)C1 (stereo not drawn)	none
COc1cc2c(c(OC)c1OC)-c1ccc(NC(=O)c3ccc(F)cc3)c(=O)cc1[C@@H](NC(C)=O)CC2	TGFb SMAD3 inh inconclusive, DT40 TDP1 CPT 8.2µM, TDP1 cell noCPT 7.3µM (no result: TDP1 inh)
COc1ccc(F)cc1C(=O)C1CCCN(Cc2cnc(N3CCCC3)s2)C1 (stereo not drawn)	none
COc1ccc(-c2cc(-c3ccccc3O)[nH]n2)cc1OC	DT40 TDP1 CPT inconclusive, TDP1 cell noCPT 18µM
Cc1ccc(NC(=O)Nc2nnc(N(C)Cc3ccccc3)s2)c(C)c1	TDP1 cell noCPT inconclusive (no result: IL1B secr inh)
Cc1ccc(Cn2cc(CN3CC(N4CCN(Cc5ccccc5F)CC4)CS3(=O)=O)nn2)cc1 (stereo not drawn)	DT40 TDP1 CPT inconclusive, TDP1 cell noCPT 16µM (no result: HepG2 tox, TGFb SMAD3 inh, TDP1 inh)
COC(=O)c1c(C)oc2ccc(N(C(=O)c3ccncc3)S(=O)(=O)c3ccc(C)cc3C)cc12	TGFb SMAD3 inh inconclusive, DT40 TDP1 CPT 2.6µM, TDP1 cell noCPT 4.1µM, IL1B secr inh inconclusive
S=c1ccss1	TDP1 cell noCPT inconclusive (no result: HepG2 tox, TGFb SMAD3 inh, IL1B secr inh)
NS(=O)(=O)c1ccc(NNC(=O)c2cccs2)cc1	none (no result: TDP1 inh, IL1B secr inh)
COc1ccc(/C=C2/SC(=S)N(CCCC(=O)Nc3cccc(O)c3)C2=O)cc1	TGFb SMAD3 inh inconclusive, DT40 TDP1 CPT inconclusive, TDP1 cell noCPT inconclusive, IL1B secr inh -78.9
CCCN1C(=O)C2(c3ccccc31)c1c(oc3cc(C)c(C)cc3c1=O)C(=O)N2CCCOC (stereo not drawn)	DT40 TDP1 CPT inconclusive, TDP1 cell noCPT inconclusive (no result: IL1B secr inh)

Source: PubChem
